{"source": "PubChem BioAssay (Tox21)", "note": "Records with an inconclusive call do not appear. Calls of active or inactive are those of the source. Calls follow the shape of the dose curve; as a rule, active = well fitted curve in the direction sought with a large enough effect in the repeat runs; inconclusive = weak or mixed curves; inactive = no such curve, though single readings can be large; an effect the other way counts as inactive or inconclusive. % is scaled to controls: 0 for no effect and ±100 for the full control effect.", "data": [{"experiment": "qHTS assay to identify small molecule agonists of the RXR signaling pathway - cell viability counter screen (AID 1159529); also: nearly all actives have a fitted effect of over 50% in size", "details": "RXR-alpha-bla HEK293T viability, CellTiter-Glo, 16 h; series mostly up to 76.8 µM; activity change, negative = cytotoxicity: at the top concentration", "method_in_brief": "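Luminescence from CellTiter-Glo (30 min, RT) measured viability in the same wells as the beta-lactamase reporter readout. Cells: GeneBLAzer RXR-alpha HEK 293T, 2% charcoal-stripped FBS. Compound exposure 16 hr, 37 C.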", "values": [{"smiles": "Cc1ccc(C)o1", "activity change, negative = cytotoxicity": "4.79% (inactive)"}, {"smiles": "CCCCCCCCCC(=O)OCC", "activity change, negative = cytotoxicity": "-0.622% (inactive)"}, {"smiles": "O=C(NS(=O)(=O)/C=C/c1cccs1)c1ccc(F)cc1Br", "activity change, negative = cytotoxicity": "-11% (inactive)"}, {"smiles": "CC(=O)O[C@H]1C[C@@H]2CC[C@@H]3[C@H](CC[C@@]4(C)[C@H]3C[C@H]([N+]3(C)CCCCC3)[C@@H]4OC(C)=O)[C@@]2(C)C[C@@H]1N1CCCCC1", "activity change, negative = cytotoxicity": "0.322% [at 35.3 µM] (inactive)"}, {"smiles": "O=c1[nH]cnc2ccccc12", "activity change, negative = cytotoxicity": "0.765% (inactive)"}, {"smiles": "Cc1ccc(C(=O)C(C)CN2CCCCC2)cc1", "note": "(stereo not given)", "activity change, negative = cytotoxicity": "-10.6% [at 35.3 µM] (inactive)"}, {"smiles": "CC(C)c1ccccc1C(C)C", "activity change, negative = cytotoxicity": "-9.78% (inactive)"}, {"smiles": "CC(C)(C)c1ccc(S)cc1", "activity change, negative = cytotoxicity": "1.69% (inactive)"}, {"smiles": "CC(=O)[C@@]1(O)CC[C@H]2[C@@H]3C[C@H](C)C4=CC(=O)CC[C@]4(C)[C@H]3CC[C@@]21C", "activity change, negative = cytotoxicity": "-11.8% [at 35.3 µM] (inactive)"}, {"smiles": "C#CCOC(=O)[C@@H](C)Oc1ccc(Oc2ncc(Cl)cc2F)cc1", "activity change, negative = cytotoxicity": "-0.411% (inactive)"}, {"smiles": "CC1=CC(=O)/C(=C(/C)O)C(=O)O1", "activity change, negative = cytotoxicity": "21.9% (inactive)"}, {"smiles": "Nc1nc(N)c(-c2ccccc2)s1", "activity change, negative = cytotoxicity": "7.3% [at 35.3 µM] (inactive)"}, {"smiles": "Oc1ccc(C(O)CNCCCCCCNCC(O)c2ccc(O)c(O)c2)cc1O", "note": "(stereo not given)", "activity change, negative = cytotoxicity": "4.47% [at 35.3 µM] (inactive)"}, {"smiles": "OC(CCN1CCCCC1)(c1ccccc1)C1CCCCC1", "note": "(stereo not given)", "activity change, negative = cytotoxicity": "-20.1% [at 35.3 µM] (inactive)"}, {"smiles": "O=C1Nc2cc(Cl)ccc2Oc2ccccc21", "activity change, negative = cytotoxicity": "-7.68% [at 35.3 µM] (inactive)"}, {"smiles": "CC(=O)/C=C/C1C(C)=CCCC1(C)C", "note": "(stereo not given)", "activity change, negative = cytotoxicity": "9.3% (inactive)"}, {"smiles": "Oc1ccc(O)c2c(O)cccc12", "activity change, negative = cytotoxicity": "2.31% (inactive)"}, {"smiles": "O=S1(=O)c2cccc3cccc(c23)N1CCCN1CCN(c2ccc(F)cc2)CC1", "activity change, negative = cytotoxicity": "-7.84% [at 35.3 µM] (inactive)"}, {"smiles": "Cc1ncsc1CCO", "activity change, negative = cytotoxicity": "5.75% (inactive)"}, {"smiles": "Cc1cc(C)c(S(=O)(=O)O)cc1N=Nc1cc(S(=O)(=O)O)c2ccccc2c1O", "activity change, negative = cytotoxicity": "1.28% (inactive)"}, {"smiles": "CCCCCOC(=O)c1ccc(O)cc1", "activity change, negative = cytotoxicity": "-21.1% (inactive)"}, {"smiles": "O=[N+]([O-])c1cc[n+]([O-])cc1", "activity change, negative = cytotoxicity": "-17.1% (inactive)"}, {"smiles": "CC(C)(Oc1ccc(Cl)cc1)C(=O)OCCCOC(=O)C(C)(C)Oc1ccc(Cl)cc1", "activity change, negative = cytotoxicity": "-1.11% [at 35.3 µM] (inactive)"}, {"smiles": "CCCC(=O)OCC", "activity change, negative = cytotoxicity": "-11.2% (inactive)"}]}, {"experiment": "qHTS assay to identify small molecule antagonists of the retinoid acid receptor (RAR) signaling pathway - cell viability counter screen (AID 1159551); also: nearly all actives have a fitted effect of over 35% in size", "details": "C3RL4 cells viability, ATP luminescence (CellTiter-Glo), 6 h; series mostly up to 92.4 µM; activity change, negative = cytotoxicity: at the top concentration", "method_in_brief": "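Cytotoxicity counter screen in C3RL4 cells: 6 h compound exposure with 1 uM retinol (final), viability from cellular ATP by luminescence.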", "values": [{"smiles": "CCCCCCCCCC(=O)OCC", "activity change, negative = cytotoxicity": "4.99% (inactive)"}, {"smiles": "CC[C@H](C)[C@@H](C(=O)O)n1sc2ccccc2c1=O", "activity change, negative = cytotoxicity": "-0.317% (inactive)"}, {"smiles": "O=C(NS(=O)(=O)/C=C/c1cccs1)c1ccc(F)cc1Br", "activity change, negative = cytotoxicity": "3.2% (inactive)"}, {"smiles": "CC(=O)O[C@H]1C[C@@H]2CC[C@@H]3[C@H](CC[C@@]4(C)[C@H]3C[C@H]([N+]3(C)CCCCC3)[C@@H]4OC(C)=O)[C@@]2(C)C[C@@H]1N1CCCCC1", "activity change, negative = cytotoxicity": "-0.913% [at 42.5 µM] (inactive)"}, {"smiles": "CC(C)(C)c1cc(CCC(=O)OCC(COC(=O)CCc2cc(C(C)(C)C)c(O)c(C(C)(C)C)c2)(COC(=O)CCc2cc(C(C)(C)C)c(O)c(C(C)(C)C)c2)COC(=O)CCc2cc(C(C)(C)C)c(O)c(C(C)(C)C)c2)cc(C(C)(C)C)c1O", "activity change, negative = cytotoxicity": "10.2% [at 42.5 µM] (inactive)"}, {"smiles": "CN(C)C/C=C(/c1ccc(Br)cc1)c1cccnc1", "activity change, negative = cytotoxicity": "0.976% [at 42.5 µM] (inactive)"}, {"smiles": "Cc1ccc(C(=O)C(C)CN2CCCCC2)cc1", "note": "(stereo not given)", "activity change, negative = cytotoxicity": "-0.335% [at 42.5 µM] (inactive)"}, {"smiles": "CC(C)c1ccccc1C(C)C", "activity change, negative = cytotoxicity": "-0.411% (inactive)"}, {"smiles": "CC(C)(C)c1ccc(S)cc1", "activity change, negative = cytotoxicity": "-0.0135% (inactive)"}, {"smiles": "CC(=O)[C@@]1(O)CC[C@H]2[C@@H]3C[C@H](C)C4=CC(=O)CC[C@]4(C)[C@H]3CC[C@@]21C", "activity change, negative = cytotoxicity": "-0.438% [at 42.5 µM] (inactive)"}, {"smiles": "CN(C)CC[C@@H](c1ccc(Br)cc1)c1ccccn1", "activity change, negative = cytotoxicity": "-0.344% [at 42.5 µM] (inactive)"}, {"smiles": "CC1=CC(=O)/C(=C(/C)O)C(=O)O1", "activity change, negative = cytotoxicity": "2.12% (inactive)"}, {"smiles": "O=C(NN1CCCC1)NS(=O)(=O)c1ccc(Cl)cc1", "activity change, negative = cytotoxicity": "-0.649% [at 42.5 µM] (inactive)"}, {"smiles": "Nc1nc(N)c(-c2ccccc2)s1", "activity change, negative = cytotoxicity": "-0.309% [at 42.5 µM] (inactive)"}, {"smiles": "Oc1ccc(C(O)CNCCCCCCNCC(O)c2ccc(O)c(O)c2)cc1O", "note": "(stereo not given)", "activity change, negative = cytotoxicity": "0.157% [at 42.5 µM] (inactive)"}, {"smiles": "OC(CCN1CCCCC1)(c1ccccc1)C1CCCCC1", "note": "(stereo not given)", "activity change, negative = cytotoxicity": "3.53% [at 42.5 µM] (inactive)"}, {"smiles": "O=C1Nc2cc(Cl)ccc2Oc2ccccc21", "activity change, negative = cytotoxicity": "-0.259% [at 42.5 µM] (inactive)"}, {"smiles": "CC(=O)/C=C/C1C(C)=CCCC1(C)C", "note": "(stereo not given)", "activity change, negative = cytotoxicity": "-2.46% (inactive)"}, {"smiles": "CCCCCOC(=O)COc1cc(N2C(=O)C3=C(CCCC3)C2=O)c(F)cc1Cl", "activity change, negative = cytotoxicity": "0.0467% (inactive)"}, {"smiles": "Cn1c(NCCN(CCO)CCCc2ccc([N+](=O)[O-])cc2)cc(=O)n(C)c1=O", "activity change, negative = cytotoxicity": "-0.372% [at 42.5 µM] (inactive)"}, {"smiles": "Cc1ccccn1", "activity change, negative = cytotoxicity": "0.84% (inactive)"}, {"smiles": "C=CC(C)(CCC=C(C)C)OC(=O)c1ccccc1", "note": "(stereo not given)", "activity change, negative = cytotoxicity": "-2.96% (inactive)"}, {"smiles": "O=S1(=O)c2cccc3cccc(c23)N1CCCN1CCN(c2ccc(F)cc2)CC1", "activity change, negative = cytotoxicity": "-4.47% [at 42.5 µM] (inactive)"}, {"smiles": "Cc1ncsc1CCO", "activity change, negative = cytotoxicity": "-0.492% (inactive)"}, {"smiles": "O=[N+]([O-])c1cc[n+]([O-])cc1", "activity change, negative = cytotoxicity": "-6.93% (inactive)"}, {"smiles": "CC(C)(Oc1ccc(Cl)cc1)C(=O)OCCCOC(=O)C(C)(C)Oc1ccc(Cl)cc1", "activity change, negative = cytotoxicity": "0.573% [at 42.5 µM] (inactive)"}, {"smiles": "CCCC(C)C", "activity change, negative = cytotoxicity": "0.452% (inactive)"}, {"smiles": "CN(c1nccc(=O)[nH]1)C1CCN(c2nc3ccccc3n2Cc2ccc(F)cc2)CC1", "activity change, negative = cytotoxicity": "0.523% [at 42.5 µM] (inactive)"}, {"smiles": "CCCC(=O)OCC", "activity change, negative = cytotoxicity": "2.51% (inactive)"}, {"smiles": "O=S1(=O)N=C(O)c2ccccc21", "activity change, negative = cytotoxicity": "4.01% [at 42.5 µM] (inactive)"}, {"smiles": "O=C(O)/C=C/c1cnc[nH]1", "activity change, negative = cytotoxicity": "1.17% (inactive)"}]}]}
